In all, about 68,000 sequences were measured (“fluorescence intensity (a.u.)”: median about 9,100, highest 2% from about 16,000 on). This excerpt belongs to a sample that is enriched for the highest values.

Chain of OsWRKY34 (Q0JBA9 entry or part of it): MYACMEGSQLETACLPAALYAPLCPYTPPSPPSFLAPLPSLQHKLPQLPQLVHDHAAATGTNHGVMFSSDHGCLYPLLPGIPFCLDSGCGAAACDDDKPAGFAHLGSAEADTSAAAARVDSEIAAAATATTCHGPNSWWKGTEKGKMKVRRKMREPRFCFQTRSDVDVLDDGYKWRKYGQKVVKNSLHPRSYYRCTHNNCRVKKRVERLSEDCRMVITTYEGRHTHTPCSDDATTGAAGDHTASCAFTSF

This experiment addresses OsWRKY34 (Oryza sativa, UniProt Q0JBA9 1-250). The experiment is described as follows: protein-binding microarray (RPBM); PBS, 2% BSA, 51.3 ng/ul salmon testes DNA, 50 uM zinc acetate, 200 nM TF, 25 C, 1 h; high values mean tight binding. Particulars: protein: recombinant; tags: N-terminal polyhistidine and DsRed monomer fusion (pET32a); label: CyDye5-dUTP incorporated in the synthesized complementary strand; 3' TTTTT single-stranded linker to array surface; dsDNA, one strand shown. In outline:
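A custom Agilent array was converted to double-stranded form by primer extension with Cy5-dUTP and blocked with 2% BSA. Protein at 200 nM in PBS with 2% BSA, salmon testes DNA and 50 µM zinc acetate was applied for 1 h at 25 °C, followed by washing. The proteins were polyhistidine–DsRed N-terminal fusions of transcription factors, expressed in E. coli BL21-CodonPlus and Ni–NTA-purified. The binding signal is per-feature fluorescence intensity (arbitrary units) from an Axon 4000B scanner.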
As for “GCCTTTTTAAATTTTTTTATCACATCAAAACTTTTTTATACGGAGTCACCTAGTGCAG”, the binding signal was 8370 fluorescence intensity (a.u.). For “TCTGCGAGGAAGAACCCATTCAGATTACGCTGCATTTTTTCGGAGTCACCTAGTGCAG” the value was 8660 fluorescence intensity (a.u.). “TTATTTCCGCAAATCGTTCGCTATCCGGTATATTTTTGCACGGAGTCACCTAGTGCAG”: the binding signal is 17300 fluorescence intensity (a.u.). On to “GCCAAGCCTTTTTCTTCTACTCTTTTTGGCATGGAACTCACGGAGTCACCTAGTGCAG”, for which the binding signal is 8350 fluorescence intensity (a.u.). “AGTTGTTCTTCTCAGCAGGTTGCTGTCATCTTAGACTTTTCGGAGTCACCTAGTGCAG”: the binding signal is 8410 fluorescence intensity (a.u.). Turning to “TCAACTCCTCCCTGAGTCTAGTCCCGATCCGCCGTTGACCCGGAGTCACCTAGTGCAG”, the binding signal is 13000 fluorescence intensity (a.u.).

Take “TCTCCAGCTTTTTTCTGTTCCTCTGGTCTTGATTCTTGAACGGAGTCACCTAGTGCAG”: the binding signal was 18200 fluorescence intensity (a.u.). Turning to “CTCGTCGTCTCCTCCGCTCCTTGCGCCATCTCGCGGCTGACGGAGTCACCTAGTGCAG”, the binding signal is 11500 fluorescence intensity (a.u.). Take “CCTTATACTGTCTCACTTGTCTCACACTGAAACCGTTTTCCGGAGTCACCTAGTGCAG”: the binding signal was 8410 fluorescence intensity (a.u.). With “CGATACTTTCATGGGTGGGTCCTATGTTGCACGGTTGGTTCGGAGTCACCTAGTGCAG” the figure was 22900 fluorescence intensity (a.u.); with “GAGGAGGTTGGGTTCTTGATCGGTGTCGGATTTTTGGTTGCGGAGTCACCTAGTGCAG”, 10800 fluorescence intensity (a.u.); with “CTCTCTGTGTGTGTGTTTGCTTTCTTGGGCTGTATCGACTCGGAGTCACCTAGTGCAG”, 11800 fluorescence intensity (a.u.). As for “GGGAGGGGCTGCTAATTCGGTGTGATTAGTACAGTAGTTTCGGAGTCACCTAGTGCAG”, the binding signal was 10100 fluorescence intensity (a.u.).

For “GATGGATGGGGTGGGGACTGGGGATGGATGGAGGCGGCGGCGGAGTCACCTAGTGCAG”, the binding signal was 21300 fluorescence intensity (a.u.). Take “TGTTTTCTGTTCTTTGTTGACTTTAAGTCGCTAAATTTTGCGGAGTCACCTAGTGCAG”: the binding signal was 11500 fluorescence intensity (a.u.). As for “GTGCGACGGCGGCGGCGAAGTCAGTCCCCTCCTCGAGGGGCGGAGTCACCTAGTGCAG”, the binding signal was 27700 fluorescence intensity (a.u.).

On to “TCACATCTCATTTTATGTTGGTTTTTTATGGGACGGGAGGCGGAGTCACCTAGTGCAG”, for which the binding signal was 10200 fluorescence intensity (a.u.). With “TCCTTAGCTCCGCGGATTTGTTCACCATCACCACCATCACCGGAGTCACCTAGTGCAG”, the binding signal is 8780 fluorescence intensity (a.u.).

Regarding “CAGGCATGTCCAGTATAGGTGTTATTATATTTTATTATTACGGAGTCACCTAGTGCAG”, the binding signal was 8910 fluorescence intensity (a.u.). On to “AAGAGACTTCTATATCTCTATATCCTTCTTATTTGCGTCCCGGAGTCACCTAGTGCAG”, for which the binding signal was 8080 fluorescence intensity (a.u.).

As for “ACTATCTTAGCCATTCCAACGCCGTCTTTCCTCGGTCCTCCGGAGTCACCTAGTGCAG”, the binding signal was 12500 fluorescence intensity (a.u.). “ATTGTTCATTTGTCGTTCCATTACATGTAACTTCACTTCACGGAGTCACCTAGTGCAG”: the binding signal was 17000 fluorescence intensity (a.u.).

In the case of “GATTGGGTTGTTTGCGGGGCTAAGTTCCTAATTTTAATGACGGAGTCACCTAGTGCAG”, the binding signal was 11500 fluorescence intensity (a.u.). As to “CTTCCCTAAATGTTTAACGCCATTGACTTTTTTAAACATGCGGAGTCACCTAGTGCAG”, the binding signal was 12900 fluorescence intensity (a.u.).

For the sequence “GTGGTTTCATCTATTTTGTGTTGTTTACTCGTATCTGTTACGGAGTCACCTAGTGCAG”, the binding signal is 10600 fluorescence intensity (a.u.). With “AAATATCAACCACATGCTCCTACTTCTATGGAAATTGATTCGGAGTCACCTAGTGCAG”, the binding signal is 10400 fluorescence intensity (a.u.). For the sequence “GCTACTACTGCTGCTGCTGCTACTTATCCACCGCTTTTTTCGGAGTCACCTAGTGCAG”, the binding signal was 13600 fluorescence intensity (a.u.). Turning to “AGATTGCTTTTCTTACAAGGACGACGCTAACAATAACATCCGGAGTCACCTAGTGCAG”, the binding signal was 9110 fluorescence intensity (a.u.).

With “GCGTTGAGGGCAGGCGGCGGCGCTTGGTGGCGGTGGGGCACGGAGTCACCTAGTGCAG”, the binding signal is 8370 fluorescence intensity (a.u.).

Take “CTTCTTTCTCAATATGTGATTTTCTTTCCTTAATCTCGTTCGGAGTCACCTAGTGCAG”: the binding signal was 8680 fluorescence intensity (a.u.). For “CGTAGTAATGTCTGAATTCACCGCCTTAATCCTGTCACGACGGAGTCACCTAGTGCAG”, the binding signal was 8450 fluorescence intensity (a.u.). With “CGCCGTTTAGTTTTTACTAACGTTTGACCATTTTTCTTATCGGAGTCACCTAGTGCAG” the figure was 11700 fluorescence intensity (a.u.); with “GGTTCTGTTCTATATACTCCGACACCATACTGATTAGTCTCGGAGTCACCTAGTGCAG”, 10900 fluorescence intensity (a.u.); with “GGTAAAATATGTGCTAAAAAGTCAACGGTGTCAAACATTTCGGAGTCACCTAGTGCAG”, 14400 fluorescence intensity (a.u.).

For the sequence “TACCTCCGTTTTCTAATAGATGACGCCGTTGACTTTTTCTCGGAGTCACCTAGTGCAG”, the binding signal was 20700 fluorescence intensity (a.u.). For the sequence “CCTGATCGCCTCCTCCGCCACCGCCGTGTTCGATTCGTCTCGGAGTCACCTAGTGCAG”, the binding signal is 9670 fluorescence intensity (a.u.). With “TTTAGCTTAACTTATTACGATTATGGCTGTGTTTAGTTTCCGGAGTCACCTAGTGCAG” the figure was 9160 fluorescence intensity (a.u.); with “TGATAGTGGTGGGGTGGTATTGGTCCTAGCTTTGTACTCCCGGAGTCACCTAGTGCAG”, 18700 fluorescence intensity (a.u.).

For “GTTGCTTTTGCTGGAGTAGTACTTCTATTTATCTTCAAACCGGAGTCACCTAGTGCAG”, the binding signal was 9100 fluorescence intensity (a.u.). As for “GACTTTTTATCCAACGTTTGACCATTCGTCTTATTCAAAACGGAGTCACCTAGTGCAG”, the binding signal is 10300 fluorescence intensity (a.u.).

In the case of “GGCTGTTGTTTTTCCTTGTTATTCTTTCAGTAAGATATTTCGGAGTCACCTAGTGCAG”, the binding signal is 12800 fluorescence intensity (a.u.).

Turning to “ATGTCACCAAGCGGTATAGGTCTGAATGTATTGATGTGCCCGGAGTCACCTAGTGCAG”, the binding signal was 9370 fluorescence intensity (a.u.).

Regarding “TAAATGTTTAACGTTGTTGACTTTTTTAAACATGTTTGACCGGAGTCACCTAGTGCAG”, the binding signal was 13500 fluorescence intensity (a.u.).
